Screens (PubChem)
Hits are enriched below; roughly 2.6% of the tested compounds scored in any of these assays.
EBV LMP1 NFkB = reduces LMP1-driven NF-kappaB luciferase signal | LMP1-induced NF-kappaB luciferase reporter cells, luminescence | inhibition, % at 12.5 µM | 350,000 tested, 0.69% active | AID 504558; in the data active means inhibition above about 41%; inconclusive means no clear call, values can overlap the other calls
TWEAK-Fn14 inh = inhibitors of TWEAK-Fn14 interaction signaling | 360,000 tested, 2% active | inhibition, % at 10 µM | TWEAK-stimulated Fn14 reporter cells, luciferase luminescence, 8 h; in the data active means inhibition above about 50%
LGR2 inh = Drosophila LGR2 receptor signaling inhibition | HEK293 LGR2, CRE-luciferase, bursicon-stimulated, 4 h | inhibition, % at 9.99 µM | 380,000 tested, 0.35% active;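 active means drop in luminescence signal, shown as inhibition above about 50% in the replicate tests, limit read from the data, passing the limit was not always enough; inconclusive means probably only some replicates passing the limit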;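 further: agonist challenge used bursicon conditioned medium at about half maximal strength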
EWS-Fli block = inhibitors of EWS/Fli oncoprotein transcriptional activity | 350,000 tested, 0.67% active | inhibition, % at 12.6 µM | A673 NR0B1-luciferase reporter, viability-normalised;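 active means mean inhibition of at least 50% after viability correction, with every replicate also passing that limit; inconclusive means mean reaches 50% but only one of two replicates passes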;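 further: firefly luciferase signal divided by Alamar Blue viability fluorescence both relative to DMSO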
TROY NFkB inh = inhibitors of TROY-dependent NF-kB signaling. inhibition, % at 10 µM. 360,000 tested, 0.98% active. Q293 LMP1-TROYcd NF-kB luciferase reporter, 4 h;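 active means compounds whose plate-normalised and pattern-corrected inhibition of the luciferase reporter signal at the single screening dose is 50% or more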
A number is an active result.

`O=C(Nc1cccc(NC(=O)c2cccnc2)c1)c1ccccc1` gave EBV LMP1 NFkB inactive, TWEAK-Fn14 inh inactive, LGR2 inh inactive and TROY NFkB inh inactive.
COc1ccc(NC(=O)Nc2ccc3c(c2)C(=O)N([C@H](C)CO)C[C@H](C)[C@H](CN(C)C(=O)NC(C)C)OCCCC[C@H](C)O3)cc1 was read as LGR2 inh inactive and EWS-Fli block inactive.
For CC(C)(C)C(=O)Nc1ccc(C(=O)Nc2cccc(Oc3ccc(C(=O)O)c(C(=O)O)c3)c2)cc1 the results were EBV LMP1 NFkB inactive, TWEAK-Fn14 inh inactive, LGR2 inh inactive, EWS-Fli block inactive and TROY NFkB inh inactive.
COc1ccc(NC(=O)c2ccc(-c3ccccc3)cc2)cc1NS(=O)(=O)c1ccc(F)cc1 was read as EBV LMP1 NFkB inactive, TWEAK-Fn14 inh 62, LGR2 inh inactive and TROY NFkB inh inactive.
Screening CCN(CC)c1ccc2cc(-c3nnc(-c4ccccc4)o3)c(=O)oc2c1 returned EBV LMP1 NFkB inactive, TWEAK-Fn14 inh 67, LGR2 inh inactive and TROY NFkB inh inactive.
Screening CC(C)NC(=O)Nc1ccc2c(c1)C(=O)N([C@@H](C)CO)C[C@@H](C)[C@@H](CN(C)C(=O)Nc1cccc3ccccc13)OCCCC[C@@H](C)O2 returned LGR2 inh inactive and EWS-Fli block inactive.
For COc1cc(/C=C/C(=O)c2ccc(NS(=O)(=O)c3ccc(C)cc3)cc2)cc(OC)c1O the results were EBV LMP1 NFkB inactive, TWEAK-Fn14 inh 60, LGR2 inh inactive and TROY NFkB inh inactive.
`COC(=O)c1ccc(/C=C/C(=O)OCC(=O)Nc2sccc2C(N)=O)cc1` gave EBV LMP1 NFkB inactive, TWEAK-Fn14 inh 67.7 and TROY NFkB inh inactive.
For COCC#Cc1ccc2c(c1)O[C@H](CN(C)Cc1ccccc1F)[C@@H](C)CN([C@@H](C)CO)S2(=O)=O the results were LGR2 inh inactive and EWS-Fli block inactive.
Screening COc1cc(OC)cc(-c2c(C#Cc3ccsc3)c3cc(-c4ccc(OC)c(F)c4)ccc3n2C)c1 returned EBV LMP1 NFkB inactive, TWEAK-Fn14 inh inactive, LGR2 inh inactive, EWS-Fli block inactive and TROY NFkB inh inactive.
COc1cc2ccccc2cc1C(=O)N1CCN(C(C)=O)CC1 was read as EBV LMP1 NFkB inactive, TWEAK-Fn14 inh inactive, LGR2 inh inactive, EWS-Fli block inactive and TROY NFkB inh inactive.
Screening Cc1ccc(NC(=O)C(=Cc2ccc(C(=O)O)cc2)C(=O)Nc2ccc(C)cc2C)c(C)c1 returned EBV LMP1 NFkB inactive, TWEAK-Fn14 inh 70 and TROY NFkB inh inactive.
For Cn1cnnc1Sc1ccc(/C=C/C(=O)c2ccc(O)cc2)cc1[N+](=O)[O-] the results were EBV LMP1 NFkB inactive, TWEAK-Fn14 inh 90.2, LGR2 inh 66.0, EWS-Fli block 69.2 and TROY NFkB inh inactive.
Screening CCC(=O)N1CCN(c2ccc(NC(=O)c3ccc([N+](=O)[O-])o3)cc2)CC1 returned EBV LMP1 NFkB inactive, TWEAK-Fn14 inh inactive, LGR2 inh inactive, EWS-Fli block 53.9 and TROY NFkB inh inactive.
Screening O=C(O)c1ccc(/C=N\Nc2ccc(S(=O)(=O)N3CCOCC3)cc2[N+](=O)[O-])cc1 returned EBV LMP1 NFkB inactive, TWEAK-Fn14 inh inactive, LGR2 inh inactive, EWS-Fli block inactive and TROY NFkB inh inactive.
Cc1ccc(S(=O)(=O)N2CCN(C(=O)C3CCN(c4ncnc5sc(C)c(C)c45)CC3)CC2)c(C)c1 was read as EBV LMP1 NFkB inactive, TWEAK-Fn14 inh 51, LGR2 inh inactive, EWS-Fli block inactive and TROY NFkB inh inactive.
Screening Cc1ccc(NC(=O)c2noc3c2CCCCC3)cc1 returned EBV LMP1 NFkB inactive, TWEAK-Fn14 inh 51, LGR2 inh inactive and TROY NFkB inh inactive.
Screening COc1cccc(NC(=O)N2CC(=O)N3[C@@H](CO)[C@@H](c4ccc(C#CC5CCCCC5)cc4)[C@@H]3C2)c1 returned LGR2 inh inactive and EWS-Fli block inactive.
Cc1noc(C)c1NC(=O)N(C)C[C@@H]1Oc2ccc(NS(=O)(=O)c3ccccc3)cc2CC(=O)N([C@H](C)CO)C[C@@H]1C was read as LGR2 inh inactive and EWS-Fli block inactive.
Screening COc1ccccc1C(=O)NNC(=O)C12CC3CC(CC(C3)C1)C2 returned EBV LMP1 NFkB inactive, TWEAK-Fn14 inh inactive, LGR2 inh inactive, EWS-Fli block inactive and TROY NFkB inh inactive.
Screening CC(C)c1ccc(NC(=O)c2ccc(-c3ccnn3C)c3ccoc23)cc1 returned TWEAK-Fn14 inh 79 and TROY NFkB inh inactive.
For COCC#Cc1cnc2c(c1)C(=O)N([C@H](C)CO)C[C@@H](C)[C@H](CN(C)C(=O)Cc1ccncc1)O2 the results were LGR2 inh inactive and EWS-Fli block inactive.
For COC(=O)c1ccc(CCc2cc(O)ccc2O)cc1 the results were EBV LMP1 NFkB inactive, TWEAK-Fn14 inh 87.5 and TROY NFkB inh inactive.
`COC(=O)c1ccc(-c2nc3ccccc3[nH]2)cc1` gave EBV LMP1 NFkB inactive, TWEAK-Fn14 inh 55.6, LGR2 inh inactive and TROY NFkB inh inactive.
O=C(NC(=S)Nc1cc(C(F)(F)F)ccc1Cl)c1ccccc1 was read as EBV LMP1 NFkB inactive, TWEAK-Fn14 inh inactive and TROY NFkB inh inactive.
For CC(C)CCCCCCNC(=S)Nc1ccc(S(=O)(=O)N2CCOCC2)cc1 the results were EBV LMP1 NFkB inactive, TWEAK-Fn14 inh 54.4, LGR2 inh 50.6, EWS-Fli block inactive and TROY NFkB inh 56.4.
Cc1cccc2cc(/C=N/NC(=O)c3ccncc3)c(Cl)nc12 was read as EBV LMP1 NFkB inactive, TWEAK-Fn14 inh inactive, LGR2 inh inactive, EWS-Fli block inactive and TROY NFkB inh inactive.
`CC(C)C(=O)N1CCN(c2ccc(NC(=O)c3ccc4c(c3)OCCO4)cc2Cl)CC1` gave EBV LMP1 NFkB inactive, TWEAK-Fn14 inh 82, LGR2 inh 85 and TROY NFkB inh 61.
CN1/C(=C\C(=O)c2ccco2)C(C)(C)c2ccccc21 was read as EBV LMP1 NFkB inactive, TWEAK-Fn14 inh 61, LGR2 inh inactive, EWS-Fli block inactive and TROY NFkB inh inactive.
Screening CCCCCCCCCCS(=O)(=O)N/N=C/c1ccc([N+](=O)[O-])cc1 returned EBV LMP1 NFkB inactive, TWEAK-Fn14 inh inactive, LGR2 inh inactive, EWS-Fli block inactive and TROY NFkB inh 51.
`Cc1noc(C)c1S(=O)(=O)Nc1ccc2c(c1)C(=O)N([C@@H](C)CO)C[C@H](C)[C@H](CN(C)S(=O)(=O)c1ccc(Cl)cc1)OCCCC[C@H](C)O2` gave LGR2 inh inactive and EWS-Fli block inactive.
`Cc1ccc(C(=O)Sc2cccccc2=O)cc1` gave EBV LMP1 NFkB inactive, TWEAK-Fn14 inh 101.8, LGR2 inh inactive, EWS-Fli block inactive and TROY NFkB inh inactive.
Screening O=C(N/N=C/c1ccccc1)c1ccc2c(c1)OCO2 returned EBV LMP1 NFkB inactive, TWEAK-Fn14 inh 59, LGR2 inh inactive, EWS-Fli block inactive and TROY NFkB inh inactive.
`CC(=O)c1c(C)[nH]c(C(=O)Nc2nc(C)cs2)c1C` gave EBV LMP1 NFkB 71.4, TWEAK-Fn14 inh 94.0, EWS-Fli block 73.7 and TROY NFkB inh 65.0.
`CCOC(=O)c1c(NC(=O)CSc2nc3ccccc3o2)sc(C(C)=O)c1C` gave EBV LMP1 NFkB inactive, TWEAK-Fn14 inh 69, LGR2 inh inactive and TROY NFkB inh inactive.
`C/C=C/c1cnc2c(c1)C(=O)N([C@@H](C)CO)C[C@@H](C)[C@@H](CN(C)C(=O)C1CCC1)O2` gave LGR2 inh inactive and EWS-Fli block inactive.
Fc1ccc(NC(=S)N2CCCN(c3ccc(C(F)(F)F)cn3)CC2)c(F)c1 was read as EBV LMP1 NFkB inactive, TWEAK-Fn14 inh inactive, LGR2 inh inactive, EWS-Fli block inactive and TROY NFkB inh inactive.
